Screening results deposited in PubChem by several laboratories.
An excerpt weighted towards active compounds, which were near 2.1% of everything screened.
APP 5UTR inh – APP translation inhibition. SH-SY5Y APP 5'UTR-luciferase reporter, luminescence. hit rate 0.82% among 190,000. inhibition, % at 2 µM;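 active = inhibition above a set limit, derived from the sample mean plus 3 SD, cut at about 45% in these data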
IEC-6 tox – counter-screen for KLF5 inhibitors: cytotoxicity in IEC-6 cells | IEC-6 cytotoxicity, luminescence viability | inhibition, % at 5 µM | hit rate 0.78% among 290,000; in the data active = inhibition above about 22%
Ba/F3 V617F tox – reduce viability of Ba/F3 cells dependent on JAK2V617F; Ba/F3 EpoR-JAK2V617F viability, ATP luminescence; inhibition, % at 5.6 µM; hit rate 1.1% among 220,000; AID 1446;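 active = inhibition above the campaign mean plus 3 SD over all tested compounds, cut at about 24% in these data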;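 note: cytokine-independent growth of Ba/F3 cells driven by EpoR plus mutant JAK2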
aSyn 5UTR inh – MLPCN primary screen, SNCA 5' untranslated region; inhibition, % (tested at 7.5 µM); AID 1813; alpha-synuclein 5'UTR reporter, inhibitor activity; hit rate 0.82% among 300,000; in the data active = inhibition above about 60%;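 note: H4 neuroglioblastoma cells stably carrying SNCA 5'UTR luciferase fusion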
BaF3 parental – reduces parental Ba/F3 cell viability, JAK2V617F counter-screen | hit rate 1.1% among 220,000 | inhibition, % at 5.6 µM | CellTiter-Glo ATP luminescence | AID 1486;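 active = inhibition above a per-campaign cutoff, the mean inhibition of all tested compounds plus 3 SD, cut at about 27% in these data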
KLF5 inhibitor – inhibitors of KLF5 expression | AID 1700 | hit rate 0.23% among 290,000 | DLD-1 KLF5 promoter-luciferase reporter, luminescence | inhibition, % at 5 µM;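 active = inhibition above a per-plate limit of that plate's mean compound inhibition plus 3 SD, cut at about 60% in these data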;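 note: higher means less KLF5 promoter-driven luciferase light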
BaF3 parental 2 – parental Ba/F3 viability inhibition for JAK2V617F counter-screen | shares compounds with Ba/F3 V617F tox | CellTiter-Glo luminescence; cells kept alive by added IL-3 | inhibition, % at 5.6 µM | hit rate 31% among 580;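 active = cell growth inhibition above the hit limit set in the earlier mutant JAK2 cell screen, cut at about 27% in these data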
JAK2V617F conf – Ba/F3 EpoR-JAK2V617F viability loss, confirmation; inhibition, % at 5.6 µM; hit rate 66% among 580; shares compounds with Ba/F3 V617F tox; CellTiter-Glo luminescence; AID 1521;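 active = mean inhibition above the hit cutoff derived in the earlier primary screen, cut at about 25% in these data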;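 note: higher means lower luminescence from reduced cell ATP and viability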
Large screens that a line does not name were inactive (follow-up assays come after a bar, where shown).

CCCCn1c(=N)n(CC(=O)c2ccc(Br)s2)c2ccccc21	Ba/F3 V617F tox 71.3 (no result: APP 5UTR inh) | BaF3 parental 2 inactive | JAK2V617F conf 60.5
O=C1C2CCCN2C(c2ccc(F)cc2)N1c1ccc(Cl)cc1 (configuration not stated)	Ba/F3 V617F tox 42 | BaF3 parental 2 inactive | JAK2V617F conf inactive
CCS(=O)(=O)CCSc1nc(C)cc(C)c1C#N	Ba/F3 V617F tox 100 | BaF3 parental 2 inactive | JAK2V617F conf inactive
O=C(CCl)N(c1ccc(Cl)cc1)c1c[nH]c2ccccc12	Ba/F3 V617F tox 72 | BaF3 parental 2 73 | JAK2V617F conf 99
Cc1cc(C)c2nc(N(CCCN(C)C)C(=O)c3ccc(S(=O)(=O)N4CC(C)OC(C)C4)cc3)sc2c1 (configuration not stated)	none (no result: APP 5UTR inh, IEC-6 tox, Ba/F3 V617F tox, BaF3 parental, KLF5 inhibitor)
COc1ccccc1-c1nnc(Sc2nc([N+](=O)[O-])nn2C)o1	Ba/F3 V617F tox 60.3 (no result: APP 5UTR inh) | BaF3 parental 2 inactive | JAK2V617F conf 86.8
CC(=NCc1ccco1)c1c(C)[nH]n(-c2nc3ccccc3s2)c1=O	none
CC1=CC(C)(C)Nc2ccc(OC(=O)c3ccco3)cc21	Ba/F3 V617F tox 43 | BaF3 parental 2 37 | JAK2V617F conf 83
CN(C)CCCN(Cc1ccccc1)C(=S)Nc1ccc(SC(F)F)cc1	Ba/F3 V617F tox 36 | BaF3 parental 2 inactive | JAK2V617F conf 45
COc1cc2nc(=S)n3[nH]c(COc4ccccc4C)nc3c2cc1OC	none
O=C(NC1CCCCCC1)c1c2c(nc3ccccc13)CCN(Cc1ccccc1)C2	none
CC(C)Oc1ccc(CN=C(N)N=C(N)N)cc1Cl	Ba/F3 V617F tox 30 | BaF3 parental 2 40 | JAK2V617F conf 65
Cc1cc(C)c(C(=O)/C=C/c2cccc3ccccc23)c(=O)[nH]1	none (no result: APP 5UTR inh)
CCc1ccc(CNC(=O)c2ccc(OC3CCN(C(C)=O)CC3)c(OC)c2)nc1	none (no result: APP 5UTR inh, Ba/F3 V617F tox, BaF3 parental)
CCC(C)NC(=S)Nc1ccccc1 (configuration not stated)	none (no result: APP 5UTR inh)
CC(=O)c1ccc(N2CCN(C(=O)c3ccc4ccccc4n3)CC2)cc1	Ba/F3 V617F tox 76 | BaF3 parental 2 inactive | JAK2V617F conf inactive
CN1CCN(C(=S)Nc2ccc(Cl)c(Cl)c2)CC1	Ba/F3 V617F tox 43 | BaF3 parental 2 inactive | JAK2V617F conf 46
Cc1cc(SCC(=O)Nc2cccc(S(=O)(=O)NC3=NCCCCC3)c2)c(C)cc1Br	Ba/F3 V617F tox 26 | BaF3 parental 2 inactive | JAK2V617F conf 31
CCc1cc2c(SCc3nc4sc(C(C)=O)c(C)c4c(=O)[nH]3)ncnc2s1	none (no result: APP 5UTR inh)
O=C(Nc1ccccc1C(=O)O)c1ccc(Br)o1	Ba/F3 V617F tox 24 | BaF3 parental 2 inactive | JAK2V617F conf inactive
CC(C)CCNC(=O)C(c1ccco1)N(CCCO)C(=O)Cn1nnc(-c2ccc(F)cc2)n1 (configuration not stated)	Ba/F3 V617F tox 49.2 | BaF3 parental 2 inactive | JAK2V617F conf inactive
COc1ccc(S(=O)(=O)N(Cc2ccco2)Cc2cc3ccccc3[nH]c2=O)cc1	none (no result: APP 5UTR inh, Ba/F3 V617F tox, BaF3 parental)
CSc1nnc(-c2sc3cc(Cl)ccc3c2Cl)n1C	none
Cc1ccc(N/C(=C\C(=O)c2ccccc2)C(=O)O)cc1	Ba/F3 V617F tox 40 | BaF3 parental 2 inactive | JAK2V617F conf inactive
Cc1nc(NCc2ccco2)[nH]c(=O)c1CCC(C)C	none
Cc1[nH]c(=O)c(C(=O)/C=C/c2ccccc2F)c2c1CCCC2	Ba/F3 V617F tox 49.9 | BaF3 parental 2 inactive | JAK2V617F conf 95.8
O=c1oc2ccccc2c2c1ncn2CCN1CCOCC1	Ba/F3 V617F tox 61 | BaF3 parental 2 inactive | JAK2V617F conf inactive
Cc1c(C(=O)N(CCO)Cc2ccccc2)oc2c(F)cccc12	none (no result: APP 5UTR inh, Ba/F3 V617F tox, BaF3 parental)
Cc1ccc(S(=O)(=O)/N=C(\CCl)N2CCOCC2)cc1	none
COc1ccc(-c2noc(CCC(=O)NCc3cccnc3)n2)cc1	none
Cc1ccc(S(=O)(=O)N(CCCN2CCCC2=O)Cc2cc3c(C)ccc(C)c3[nH]c2=O)cc1	Ba/F3 V617F tox 61.6 | BaF3 parental 2 inactive | JAK2V617F conf inactive
O=C(Oc1nsnc1N1CCOCC1)N1CCOCC1	none
Cc1sc2ncnc(Sc3nnnn3-c3ccccc3)c2c1C	none
CCCOc1ccc(C(=O)C(CN2CCOCC2)c2ccccc2)cc1 (configuration not stated)	Ba/F3 V617F tox 46.2 | BaF3 parental 2 inactive | JAK2V617F conf 97.3
C=CCC(=O)NC1CCCc2c1cnn2-c1cc(F)cc(F)c1 (configuration not stated)	none (no result: APP 5UTR inh, Ba/F3 V617F tox, BaF3 parental)
Cc1ccc(NC(=O)c2ccc([N+](=O)[O-])o2)cc1C	IEC-6 tox 45, Ba/F3 V617F tox 37 | BaF3 parental 2 31 | JAK2V617F conf 93
Cc1cc(NC(=O)CSc2nc(-c3ccco3)cc(C(F)(F)F)n2)no1	IEC-6 tox 46, Ba/F3 V617F tox 61, aSyn 5UTR inh 69 | BaF3 parental 2 48 | JAK2V617F conf 90
Cc1cc(C(=O)Nc2cnc3ccccc3c2)ccc1[N+](=O)[O-]	Ba/F3 V617F tox 28 | BaF3 parental 2 inactive | JAK2V617F conf inactive
Oc1c(C(Nc2ccccn2)c2ccccn2)ccc2cccnc12 (configuration not stated)	none
COc1ccc(CCNC(=O)CCC(=O)N2CC(C)Oc3ccccc32)cc1OC (configuration not stated)	none (no result: APP 5UTR inh, Ba/F3 V617F tox, BaF3 parental)
Cc1cccnc1Sc1c([N+](=O)[O-])ncn1C	none
Cc1ccnc(NC(=O)c2ccc([N+](=O)[O-])o2)c1	none
CN(C)S(=O)(=O)c1cccc(NC(=O)CO/N=C(\N)c2ccccc2)c1	none (no result: APP 5UTR inh, IEC-6 tox, Ba/F3 V617F tox, BaF3 parental, KLF5 inhibitor)
O=[N+]([O-])c1ccccc1N/N=C/c1cccc(O)c1O	Ba/F3 V617F tox 62 (no result: APP 5UTR inh) | BaF3 parental 2 51 | JAK2V617F conf 96
CCc1ccc(C)[n+](CC(=O)c2cccs2)c1	none (no result: APP 5UTR inh, Ba/F3 V617F tox, BaF3 parental)
COc1ccc(CNC(=O)C/C(C)=N/NC(=O)c2ccc(OC)cc2OC)cc1	none (no result: APP 5UTR inh, Ba/F3 V617F tox, BaF3 parental)
CCc1ccccc1NC(=O)CNC(=O)c1ccccc1OCc1c(C)noc1C	none (no result: APP 5UTR inh, IEC-6 tox, Ba/F3 V617F tox, BaF3 parental, KLF5 inhibitor)
Cc1ccc(NS(=O)(=O)c2cc3c4c(cccc4c2)C(=O)NC3=O)cc1C	Ba/F3 V617F tox 25 (no result: APP 5UTR inh) | BaF3 parental 2 45 | JAK2V617F conf 77
COc1ccccc1CC(=O)O/N=C(\N)Cc1cccc2ccccc12	Ba/F3 V617F tox 34 | BaF3 parental 2 inactive | JAK2V617F conf inactive
CCOc1cc(NC(=S)NC)c(OCC)cc1NC(=O)c1ccc(OC)cc1	none
Cc1cc2ccccn2c1C(=O)c1ccc([N+](=O)[O-])o1	APP 5UTR inh 54.2, Ba/F3 V617F tox 27.2 | BaF3 parental 2 inactive | JAK2V617F conf 42.0
CN1/C(=C\C(=O)CSc2nnc(NCc3ccccc3)s2)C(C)(C)c2ccccc21	Ba/F3 V617F tox 33 | BaF3 parental 2 inactive | JAK2V617F conf inactive
